Screening data deposited in PubChem BioAssay by National Center for Advancing Translational Sciences (NCATS).
ATXN2 expr inh: inhibitors of ATXN2 expression. HEK-293 ATXN2-luciferase reporter, luminescence, 24 h. Potency, µM (doses to about 57 µM), for the others: top-dose activity change, negative = inhibition, hits mostly inhibitors. actives 0.72% (n = 360,000). AID 1745845; further: on the % scale 0 is the no-effect control and ±100 the full control effect; nearly all actives have a fitted effect of over 55% in size
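ATXN2-luciferase reporter cells (luciferase flanked by upstream and downstream ATXN2 gene portions) were treated 24 h at 37 °C with compounds at up to 57 uM. SteadyGlo luminescence gave expression; GF-AFC fluorescence gave viability.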
Nrf2 ARE act: activators of Nrf2 (ARE) signaling. Potency, µM (top dose mostly 46.1 µM), inactives show at the top dose activation, actives largely listed as activators. AREc32 ARE-luciferase reporter (MCF7-derived line), luminescence, 24 h. actives 0.31% (n = 410,000); further: % of control where 0% means no effect; nearly all actives have a fitted effect of over 65% in size
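AREc32 cells carrying an ARE-driven firefly luciferase, 1000 cells/well in OPTI-MEM with 5% FBS, dosed after overnight attachment and incubated 24 hr at 37 deg C. Steady-Glo luminescence read after 30 min at RT.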
A549 viability: counter-screen for Nrf2 inhibitors: cytotoxicity in A549 cells. A549 ARE-Fluc cells, CellTiter-Fluor viability, 18-24 h. Potency, µM (doses to about 46 µM), for inactives: at the highest dose activity change, negative = cytotoxicity, actives largely listed as inhibitors. actives 0.16% (n = 390,000); further: on the % scale 0 is the no-effect control and ±100 the full control effect
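Cytotoxicity counterscreen: CellTiter-Fluor fluorescence was measured in A549 ARE_Fluc cells after 18-24 h of compound exposure in a concentration series. The subsequent BugLite luminescent read reports ARE-luciferase activity.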
S2 tox: viability counter-screen for ATXN expression inhibitors; AID 651635; Potency, µM (highest dose often 56.7 µM), hits mostly cytotoxic; actives 0.49% (n = 400,000); S2 cells (HEK-293 line with an ATXN2-luciferase reporter) viability, CellTiter-Fluor protease fluorescence, 24 h; further: nearly all actives have a fitted effect of over 40% in size
Nrf2 block: inhibitors of Nrf2 signaling; A549 ARE-Fluc reporter, luciferase luminescence, 18-24 h; Potency, µM (doses to about 46 µM), for inactives: at the top dose activity change, negative = inhibition, usual class: inhibitors; actives 2.1% (n = 360,000); further: on the % scale 0 is the no-effect control and ±100 the full control effect; nearly all actives have a fitted effect of over 60% in size
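Concentration-response testing used A549 ARE_Fluc cells at 5000 cells/well. Following an 18-24 h compound incubation, viability was read by fluorescence (Ex 405/Em 525) and luciferase output by luminescence.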
The depositor's hits bear a star; i = inactive; ? = inconclusive; . = no result shown; ! = a repeat was not active; [ ] = another dose, or the depositor's remark. Sampled rows, rich in hits. Any-hit rate of the full collection: about 2.9%. The call rests on the fitted dose curve; in most records, active means well fitted curve in the direction sought with a large enough effect; inconclusive means small, poorly fitted or top-dose-only effect, or another doubt; inactive means no such curve, though single readings can be large; an effect the other way counts as inactive or inconclusive. Potency means the concentration at half of the fitted maximal effect.

SMILES	ATXN2 expr inh	Nrf2 ARE act	A549 viability	S2 tox	Nrf2 block
O=C(c1cnn2c(C(F)(F)F)cc(-c3ccccc3)nc12)N1CCCCC1c1cccnc1 (stereo unspecified)	-33%	0%	3%	i	?
CS(=O)(=O)N1CCc2cc(C(=O)Nc3cccc(F)c3)ccc21	11%	1%	-3%	i	?
N=c1scc(-c2ccccc2)n1/N=C/c1ccco1	21%	11µM*	-6%	i	3%
COc1ccc(C2CC(=O)c3c(C)nc(N4CCN(Cc5ccccc5)CC4)nc3C2)cc1OC (stereo unspecified)	-31%	0%	.	i	18µM*
Cc1cc(=O)[nH]c(N=N/C(=N/Nc2ccccc2C)c2ccccc2)n1	2.5µM*	0%	3%	?	-10%
COCc1c(C(=O)NC2CCCC2)cnn1-c1nccc(-c2cccs2)n1	.	.	.	i	.
CCCN(CCC)Cc1c(C(=O)N/N=C/c2ccc(Br)cc2)nnn1-c1nonc1N	-25%	-1%	?	?	16µM*
CC1(c2nnc(-c3ccncc3)o2)CC(c2ccc([N+](=O)[O-])cc2)=NO1 (stereo unspecified)	-2%	-1%	2%	i	12µM*
Cc1nc2cc(NC(=O)[C@@H]3C[C@@H](Sc4ccccn4)CN3Cc3ccc(F)cc3F)ccc2s1	.	.	.	i	.
COc1cc(C=C2CCCC(=Cc3ccc(OCC4CO4)c(OC)c3)C2=O)ccc1OCC1CO1 (stereo unspecified)	.	-5%	.	?	.
CCOc1ccc(OCCOCCn2c(-c3ccc(Cl)cc3)nc3ccccc3c2=O)cc1	6%	7%	2%	i	8%
COc1cc(=O)n2c(c1C(=O)N1CCc3ccccc3C1)CCN(Cc1ccc(CO)o1)CC2	.	.	.	i	.
CCNc1ccc(Br)cc(C(=O)/C=C/c2ccc(Cl)cc2Cl)c1=O	32µM*	?	?	?	26µM*
CCC(=O)NC(c1ccco1)c1cc(Cl)c2cccnc2c1O (stereo unspecified)	?	2%	?	i	9.2µM*!
Cc1ccc(S(=O)(=O)n2cnc3cc([N+](=O)[O-])ccc32)cc1C	0%	0%	-2%	i	-13%
O=C(c1cc(C2CC2)nn1-c1ccccc1)N1CCN(S(=O)(=O)c2ccccc2)CC1	1%	-1%	6%	i	-16%
Cc1ccc(NC(=O)CSc2ccccc2NC(=O)c2ccccc2Cl)cc1Cl	2%	2%	?	i	26µM*
COc1cc(CNCc2cc3cc(C)ccc3nc2-c2ccc(F)cc2)cc(OC)c1OC	.	.	.	i	.
CSc1ccc(-c2ccc3c(c2)CC(CNC(=O)Cn2nc(C)nc2C)O3)cc1 (stereo unspecified)	.	.	.	i	.
O=C(CCCN1C(=O)/C(=C/c2ccccc2Cl)SC1=S)NNC(=O)c1ccccc1	?	0%	-12%	?	21µM*
CCOc1ccc(NC(=O)CCc2nnc3n(C)c(=O)c4sccc4n23)cc1	3%	-2%	5%	i	?
Cc1cc(N2C3CCC2CC(O)(c2ccc(F)cc2)C3)nc(-c2ccccc2)n1 (stereo unspecified)	?	4%	?	i	23µM*
Cc1ccc(Cl)c(NC(=O)COC(=O)c2ccccc2C(=O)c2ccc(Cl)c([N+](=O)[O-])c2)c1Cl	?	0%	?	.	23µM*
Cc1cccc(C)c1OC1(c2ccccc2)OC(=O)c2ccccc21 (stereo unspecified)	-12%	-1%	?	i	?
CCn1c2c(c(=N)c3c1CCC3)CCC2	-23%[11.3 µM]	0%	-1%	i	31%
SMILES	ATXN2 expr inh	Nrf2 ARE act	A549 viability	S2 tox	Nrf2 block
COc1ccc(CNC(=O)C2=CC(c3ccc(OC)c(OC)c3)=NS(=O)(=O)N2C)cc1	1%	0%	-12%	i	-3%
Cc1ccc(-c2cc(C(=O)N/N=C/C(Br)=C/c3ccccc3)n[nH]2)o1	-39%	20µM*	-1%	?	?
CN1CCC[C@H]1CCNc1ccc2c(=O)c3ccccc3n(C)c2c1	?	28%	0%	.	13%
CCOC(=O)c1scc(-c2ccc(C)cc2)c1S(=O)(=O)N1CCN(c2ccccc2F)CC1	-24%	-1%	?	i	-11%
Cn1c(=O)c2c(SCC(=O)NCC3CCCO3)nc(-c3cccc(F)c3)nc2n(C)c1=O (stereo unspecified)	-4%	1%	3%	i	.
Cc1cccc(C)c1NC(=O)CN1CCN(C(=O)CNC(=O)Cc2cccc3ccccc23)CC1	.	0%	.	i	.
CC(=O)c1c(C)[nH]c(C(=O)OCC(=O)NCc2cccs2)c1C	3%	5%	-1%	?	15µM*
COc1cccc(NC(=O)C2CC(=O)N(c3ccc(Br)cc3)C2)c1 (stereo unspecified)	-5%	-1%	2%	i	4%
Cc1cc(Cl)ccc1OCC(=O)NCc1ccncc1	37%	6%	6%	i	12%
O=S(=O)(c1ccc(NC(=S)N/N=C/c2c3ccccc3cc3ccccc23)cc1)N1CCOCC1	.	5%	-7%	?	9.2µM*
COc1cc(OC)c2ccc(=O)oc2c1C(CCN1CCOCC1)c1ccc2c(c1)OCO2 (stereo unspecified)	-8%	4%	?	8.9µM*	12%
O=C1c2cccc(NCCCNCCO)c2C(=O)c2cccc(NCCCNCCO)c21	13µM*	-1%	18µM*	.	?
CN(CCc1ccccc1)C(=O)c1ccc(NC(=O)Cc2ccc(NC(=O)C3CCN(C(=O)CCc4ccccc4)CC3)cc2)cc1	-9%	1%	-6%	i	9.2µM*
COc1ccc(-n2cc(C(=O)NCc3ccccc3Cl)c3ccccc3c2=O)cc1	.	0%	3%	.	27%
Cc1cccc(N2CCN(S(=O)(=O)c3ccc(-c4cc(C(F)(F)F)on4)s3)CC2)c1C	.	0%	-3%	.	-8%
Cc1cc(NC(=O)CSc2ncnc3sccc23)no1	0%	8%	6%	i	-5%
CCc1nnc(NC(=O)c2nc(S(=O)(=O)Cc3ccccc3)ncc2Cl)s1	?	14µM*	?	?	-114%
Cc1cccc(NC(=O)c2cccc(S(=O)(=O)N(C)c3ccccc3)c2)n1	-33%	10%	?	i	15µM*
COC(=O)c1ccc(/C=C2/SC(=S)N(CCCC(=O)Nc3ccccn3)C2=O)cc1	?	0%	-19%	i	26%
COc1cccc(C2(CC(=O)N3CCCCC3CO)CC(=O)N(C)C2=O)c1 (stereo unspecified)	.	.	.	i	.
O=C(COc1ccccc1)NNc1c2ccccc2nc2ccccc12	?	-1%	?	?	.
CCN(Cc1ccccc1)C(=O)Cn1c(=O)cc(C)c2c(C)nn(-c3cccc(F)c3)c21	9%	-1%	-22%	i	21µM*
CCOC(=O)C1=C(C)NC(C)=C(C(=O)OCC)C1c1ccccc1/C=C/C(=O)OC(C)(C)C	35µM*	.	.	?	.
Cc1nn(C2CCS(=O)(=O)C2)c(Cl)c1/C=C/C(=O)OCC(=O)c1cc(C)n(-c2ccc(F)cc2)c1C (stereo unspecified)	.	0%	10%	i	21µM*
Cc1ccc2nc(C3CCCCC3)c(Cc3ccsc3)n2c1	?	4%	.	?	.
